FLuc counter = firefly luciferase modulation, counter-screen for miR-21 project | P08659 | purified FLuc, Km substrates, luminescence inhibition | Potency, µM (highest dose often 57.5 µM), hits mostly inhibitors | 6.9% of 360,000 active; also: nearly all actives have a fitted effect of over 55% in size
Target sequence (P08659 whole entry, looked up): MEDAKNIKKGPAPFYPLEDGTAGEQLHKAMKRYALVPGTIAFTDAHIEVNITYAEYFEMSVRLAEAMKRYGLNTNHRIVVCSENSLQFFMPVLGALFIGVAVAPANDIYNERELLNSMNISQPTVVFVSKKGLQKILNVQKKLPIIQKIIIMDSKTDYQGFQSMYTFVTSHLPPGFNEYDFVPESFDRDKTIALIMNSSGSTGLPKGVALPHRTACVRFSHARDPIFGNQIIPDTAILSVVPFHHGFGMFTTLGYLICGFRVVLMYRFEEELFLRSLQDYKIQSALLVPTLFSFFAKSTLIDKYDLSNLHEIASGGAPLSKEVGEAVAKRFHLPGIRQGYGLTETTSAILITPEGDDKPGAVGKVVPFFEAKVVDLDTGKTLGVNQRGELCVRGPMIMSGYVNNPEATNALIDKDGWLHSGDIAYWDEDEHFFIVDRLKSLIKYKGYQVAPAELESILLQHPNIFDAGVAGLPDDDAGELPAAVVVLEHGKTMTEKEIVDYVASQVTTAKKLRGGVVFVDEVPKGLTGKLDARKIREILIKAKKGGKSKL
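Purified P. pyralis luciferase, 10 nM final, with Km-level 10 uM D-luciferin and 10 uM ATP in 50 mM Tris acetate pH 7.5, 10 mM Mg acetate, 0.01% Tween-20, 0.05% BSA; 6-point qHTS titration about 60 µM downward; luminescence read.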
Rab9 prom act = activates the Rab9 promoter. Huh7 Rab9 promoter-luciferase reporter, luminescence, 24 h. Potency, µM (doses to about 9.22 µM), hits mostly activators. 2.8% of 320,000 active. AID 485297; also: nearly all actives have a fitted effect of over 60% in size
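Using Huh7 cells stably transfected with Rab9 promoter–luciferase, compounds were incubated 24 h at 37 °C, 5% CO2; luciferase luminescence was read 10 min after reagent addition.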
ELG1 genotoxic = inducers of genotoxicity in HEK293T ELG1-luciferase cells; HEK293T ELG1-luciferase reporter, luminescence, 16 h; Potency, µM (doses to about 46 µM), usual class: activators; 1.3% of 330,000 active; also: nearly all actives have a fitted effect of over 60% in size
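Cells (2,000/well) expressing the ELG1-luciferase fusion are dosed by pin tool and kept 16 hr at 37 °C, 5% CO2. Signal comes from ONE-Glo luciferase reagent after 30 min at room temperature.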
Luc counter = Kinase-Glo luciferase inhibition (counter-screen); Q27757; Kinase-Glo luciferase, ATP luminescence, 8 min; Potency, µM (top dose mostly 38.3 µM), usual class: inhibitors; 0.28% of 200,000 active; also: nearly all actives have a fitted effect of over 60% in size
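Luminescence was the read-out, taken after 8-minute incubation at ambient temperature. Luciferase turned over luciferin with 10 uM ATP in imidazole pH 7.2 buffer containing KCl, MgCl2, Tween 20 and BSA.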
SMN2 splice enh = enhancers of SMN2 splice variant expression | Potency, µM (highest dose often 46.1 µM), hits mostly activators | 2.8% of 210,000 active | HEK293 SMN2-luciferase splicing reporter, luminescence, 30-36 h; also: nearly all actives have a fitted effect of over 55% in size
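HEK293 cells carry an SMN2 […]–luciferase reporter in which exon 7 inclusion puts luciferase in frame. Cells were plated 10-12 h before compound addition, then incubated 30-36 h at 37C. ONE-Glo luminescence was read; sodium butyrate at 4.5 mM final served as control.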
NPC1 prom act = NPC1 promoter activation; 2.4% of 320,000 active; Potency, µM (top dose mostly 9.22 µM), most hits filed as activators; AID 485313; Huh7 NPC1 promoter luciferase reporter, 24 h; also: nearly all actives have a fitted effect of over 60% in size
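Compounds in DMSO were transferred onto Huh7 NPC1-luciferase reporter cells pre-incubated 2 h; after 24 h at 37 °C, Amplite reagent was dispensed and luminescence recorded 10 min later.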
Numbers stand for hits; n = inactive; u = inconclusive; x = not tested or not shown. Shown are actives, neighbours in structure and some others; about 7.4% of the full set was active somewhere. Calls follow the shape of the dose curve; as a rule, active = well fitted curve in the direction sought with a large enough effect; inconclusive = small, poorly fitted or top-dose-only effect, or another doubt; inactive = no such curve, though single readings can be large; an effect the other way counts as inactive or inconclusive.

SMILES | FLuc counter | Rab9 prom act | ELG1 genotoxic | Luc counter | SMN2 splice enh | NPC1 prom act
CC(=O)c1c(C)[nH]c(C2=NNC(=NC(C)(C)C)SC2)c1C | 23.9µM | 1.58µM | 14.6µM | n | 12.6µM | 1.78µM
COc1ccc(OC)c(NC(=O)c2cccc(NC(=O)c3ccccc3)c2)c1 | 17µM | n | n | x | x | n
O=C(NCc1ccncc1)C(=O)Nc1nccs1 | n | n | n | x | x | n
CC(=O)c1ccc(NC(=O)c2cc3ccccc3o2)cc1 | u | 0.631µM | 2.59µM | x | x | 1µM
O=C(c1cc(COc2ccc(F)cc2F)on1)N1CCSCC1 | 15µM | 2.5µM | 21µM | n | x | u
Cc1ccc(/C=C/C(=O)N2CCCC(C)C2)cc1 (stereo not given) | 3.01µM | 2.24µM | 9.2µM | n | 1.12µM | 1.26µM
O=C(CS(=O)(=O)c1ccccc1)Nc1ccc(S(=O)(=O)Nc2ncccn2)cc1 | n | n | n | n | n | n
O=C(NC1CCCCCCC1)c1ccccc1-c1ccccc1 | n | n | n | n | n | n
O=C(Nc1cccc(-c2ccc(N3CCOCC3)nn2)c1)c1ccccc1Cl | 1.69µM | 3.55µM | n | x | x | u
CC(C)(C)NC(=O)Nc1ccccc1C(N)=O | n | n | n | n | n | n
Oc1nc(Nc2ccc(F)cc2)sc1/C=C1\C=Nc2ccccc21 | u | n | n | x | x | n
Cc1ccc(-n2[nH]c(C)c(/C=N/Nc3ccc([N+](=O)[O-])cc3[N+](=O)[O-])c2=O)cc1 | 19µM | n | n | u | n | n
CN(C)c1ccc(CNC(=O)c2ccc(Cn3c(SCc4ccccc4)nc4cccnc43)cc2)cc1 | 2.69µM | x | x | x | n | x
CC(C)NC(=O)c1ccc(NC(=O)N2CCCCc3ccccc32)cc1 | n | x | x | x | x | x
CCn1c(SCC(=O)O)nnc1-c1cc2c(C)nn(-c3ccccc3)c2s1 | 9.5µM | n | n | n | n | n
COc1ccc(C(=O)Nc2nccs2)cc1 | 19µM | 3.2µM | u | x | x | 2.2µM
Cc1ccc(C)c(CN2CCCN(CC(=O)Nc3ccc(C)c(C)c3)S2(=O)=O)c1 | n | x | x | x | x | x
COc1ccc2c(c1)CC/C(=C\c1ccc(OC)c(Cn3cccn3)c1)C2=O | 13.5µM | n | n | n | n | n
Cc1ccc(-n2ncc(Cl)c2C(=O)NCc2ccccc2)cc1 | 11µM | u | u | x | x | u
CCOc1ccc(NC(=O)Cn2cc(C(=O)c3ccc(F)cc3)c(=O)c3cc4c(cc32)OCCO4)cc1 | n | x | x | x | n | x
OCC(O)/C=N/Nc1nc2ccccc2s1 (stereo not given) | n | n | n | n | u | n
Cc1ccc(/C=N/NC(=O)c2ccc(Br)o2)s1 | u | u | u | n | 16µM | u
COc1ccc(N/C=C2/Sc3ccccc3NC2=O)cc1 | 2.69µM | u | u | n | 12.6µM | u
COc1ccc(N2CCN(C3(c4ccccc4)C(=O)c4ccccc4C3=O)CC2)cc1 | n | x | x | x | n | x
C=CCn1cccc(C(=O)Nc2ccc(C)c(Cl)c2)c1=O | 9.5µM | u | u | x | x | 2.5µM
SMILES | FLuc counter | Rab9 prom act | ELG1 genotoxic | Luc counter | SMN2 splice enh | NPC1 prom act
O=C(Nc1cccnc1Cl)c1cc(-c2ccc(O)cc2)on1 | u | n | u | x | x | n
COc1cc(NC(=O)c2cccc3c2C(=O)N(Cc2cccnc2)C3)cc(OC)c1OC | n | n | n | n | u | n
O=C(Nc1cc2c(oc1=O)CCCC2=O)c1ccccc1 | n | n | n | n | n | n
N#CC1=C2SC=C(c3ccc(Br)cc3)N2CCCC1=O | 5.36µM | 1.58µM | n | n | 15.8µM | u
Cn1nc(C(F)(F)F)c(-c2ccc(Br)cc2)c1NC(=O)c1ccco1 | n | n | n | x | x | n
N/C(=N\OC(=O)N1CCOCC1)c1ccc(Cl)cc1 | u | u | n | n | n | n
Cc1ccccc1-c1nc(CS(=O)(=O)CC(=O)NCCCc2ccccc2)c(C)o1 | n | x | x | x | n | x
CCOc1ccc(NC(=O)Cn2nc(C(N)=O)c3ccccc3c2=O)cc1S(=O)(=O)N1CCCC1 | n | n | n | x | x | n
Cc1ccnc(NC(=O)CNC(=O)c2ccc(Br)o2)c1 | u | n | 16.4µM | x | x | n
CC(=O)Nc1cccc(C(=O)/C=C/c2ccc(C)cc2)c1 | 4.8µM | n | n | n | n | n

Screening results as filed in PubChem.
